PubChem BioAssay (Tox21)
Inconclusive results are not listed. The source made the active and inactive calls. Unless noted, the call rests on the fitted dose curve; in most records, active means well fitted curve in the direction sought with a large enough effect in the repeat runs; inconclusive means weak or mixed curves; inactive means no such curve, though single readings can be large; an effect the other way counts as inactive or inconclusive.

Tests used:
[1] = qHTS assay for small molecule agonists of the p53 signaling pathway (AID 651631; calls by dose curve; further: nearly all actives have a fitted effect of over 15% in size)
Procedure, shortened: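 We treat p53RE-bla HCT-116 cells with compounds for 16 h at 37 °C, add LiveBLAzer B/G FRET substrate for 2 h at room temperature, and measure fluorescence intensity.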

[2] = qHTS assay for small molecules that induce genotoxicity in human embryonic kidney cells expressing luciferase-tagged ATAD5 (AID 651632); further: nearly all actives have a fitted effect of over 15% in size
Procedure, shortened: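 DMSO vehicle served as the control. HEK293T reporter cells, 16 hr at 37C, then 30 min Amplite at room temperature; ATAD5 induction is measured as luciferase activity.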

[3] = qHTS assay for small molecule agonists of the p53 signaling pathway - cell viability (AID 651633; calls by dose curve;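 further: p53RE-bla HCT reporter cells with a stable beta-lactamase p53 reporter; series mostly up to about 83 µM; nearly all actives have a fitted effect of over 30% in size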)
Procedure, shortened: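 p53RE-bla cells, seeded at 4,000 per well and rested 5 h at 37 C/5% CO2, received compounds in DMSO for 16 h at 37 C. CellTiter-Glo was then added, and luminescence was read after 30 min at room temperature to gauge cytotoxicity.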

[4] = qHTS assay for small molecules that induce genotoxicity in human embryonic kidney cells expressing luciferase-tagged ATAD5 - cell viability (AID 651634; calls by dose curve; further: nearly all actives have a fitted effect of over 25% in size)
Procedure, shortened: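 Here HEK293T cells with the ATAD5 luciferase reporter are incubated with test compounds for 15.5 hr, and cytotoxicity is then gauged by measuring protease activity in live cells using fluorescence.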

[5] = qHTS assay for small molecule disruptors of the mitochondrial membrane potential - cell viability (AID 720634; calls by dose curve;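 further: human HepG2 liver cancer cells; series mostly up to about 83 µM; nearly all actives have a fitted effect of over 20% in size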)
Procedure, shortened: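 Viability of HepG2 cells is scored from ATP content by luminescence; cells are exposed to compound for 1 hr at 37 C and 5% CO2, then dosed with m-MPI dye before the CellTiter-Glo reagent.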

[6] = qHTS assay for small molecule disruptors of the mitochondrial membrane potential (AID 720635)
Procedure, shortened: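 HepG2 cells (2,000/well) attached overnight at 37C, then took compound for 1 hr at 37C, 5% CO2. Mito-MPS dye was added for 30 min; fluorescence was read at 490/535 nm (monomers) and 540/590 nm (aggregates).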

[7] = qHTS assay to test for compound auto fluorescence at 590 nm (red) in HepG2 cells (AID 720674)
Procedure, shortened: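 Compound auto-fluorescence is scored relative to Rose Bengal sodium, measured at 540/590 nm in live HepG2 cultures after 1 hr compound contact (37 C, 5% CO2).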

[8] = qHTS assay to test for compound auto fluorescence at 535 nm (green) in HepG2 cells (AID 720675)
[9] = qHTS assay to test for compound auto fluorescence at 460 nm (blue) in HEK293 cells (AID 720678)
Procedure, shortened: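 Cells were seeded and left to adhere for 4-5 hr at 37C. Compounds were then pin-transferred. After an overnight incubation at 37C under 5% CO2, intrinsic fluorescence at 405/460 nm was measured and referenced to triamterene.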

[10] = qHTS assay to test for compound auto fluorescence at 590 nm (red) in HEK293 cells (AID 720679)
Procedure, shortened: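 Each well held 2,000 HEK293 cells in medium containing 10% dialyzed FBS. Following 4-5 hr attachment at 37C, 23 nL test compound or DMSO was added; plates sat overnight, and red fluorescence (540/590nm) was recorded.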

[11] = qHTS assay to test for compound auto fluorescence at 535 nm (green) in HEK293 cells (AID 720680)
[12] = qHTS assay to test for compound auto fluorescence at 460 nm (blue) in HEK293 cell free culture (AID 720681)
Procedure, shortened: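 Test compounds were pinned into cell-free culture medium (DMEM with 10% FBS) and fluorescence was read directly at Ex/Em 405/460 nm. Signals were expressed as fluorescence equivalents of triamterene, with DMSO vehicle as control.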

[13] = qHTS assay to test for compound auto fluorescence at 535 nm (green) in HEK293 cell free culture (AID 720682)
Procedure, shortened: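 Green-channel intensity (Ex/Em 485/535 nm) was recorded from compound-treated wells containing only DMEM with 10% FBS. Fluorescein provided the equivalency standard.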

[14] = qHTS assay to test for compound auto fluorescence at 590 nm (red) in HEK293 cell free culture (AID 720683)
Procedure, shortened: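 Tox21 10K library compounds were pinned into cell-free DMEM with 10% FBS and fluorescence was read at excitation 540 nm. Activity is expressed as Rose Bengal sodium equivalency.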

[15] = qHTS assay to test for compound auto fluorescence at 590 nm (red) in HepG2 cell free culture (AID 720684)
Procedure, shortened: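 Readout: intrinsic compound fluorescence at 590 nm emission after 540 nm excitation, scaled to Rose Bengal sodium. Matrix was cell-free MEM with 10% FBS; DMSO vehicle wells served as control.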

[16] = qHTS assay to test for compound auto fluorescence at 460 nm (blue) in HepG2 cell free culture (AID 720685)
Procedure, shortened: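 Cell-free plates of MEM plus 10% FBS received 23 nL compound or DMSO vehicle; blue-channel (405/460 nm) intensity scored against triamterene as reference fluorophore.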

[17] = qHTS assay to test for compound auto fluorescence at 535 nm (green) in HepG2 cell free culture (AID 720686)
[18] = qHTS assay to test for compound auto fluorescence at 460 nm (blue) in HepG2 cells (AID 720687)
Procedure, shortened: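 Cells (2,000/well in MEM with 10% FBS) attached overnight at 37 C, then were exposed to compound or DMSO for 1 hr at 37 C, 5% CO2. Fluorescence read at Ex/Em 405/460 nm, expressed as triamterene-equivalent signal.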

[19] = target: Glucocorticoid receptor (Homo sapiens) (UniProt P04150); assay: qHTS assay to identify small molecule agonists of the glucocorticoid receptor (GR) signaling pathway (AID 720691; active means well fitted activation curve with a large enough effect in the signal ratio in the repeat runs, not every such curve was filed as active; the % refers to the signal ratio)
Glucocorticoid receptor (Homo sapiens), sequence (P04150 whole entry, looked up): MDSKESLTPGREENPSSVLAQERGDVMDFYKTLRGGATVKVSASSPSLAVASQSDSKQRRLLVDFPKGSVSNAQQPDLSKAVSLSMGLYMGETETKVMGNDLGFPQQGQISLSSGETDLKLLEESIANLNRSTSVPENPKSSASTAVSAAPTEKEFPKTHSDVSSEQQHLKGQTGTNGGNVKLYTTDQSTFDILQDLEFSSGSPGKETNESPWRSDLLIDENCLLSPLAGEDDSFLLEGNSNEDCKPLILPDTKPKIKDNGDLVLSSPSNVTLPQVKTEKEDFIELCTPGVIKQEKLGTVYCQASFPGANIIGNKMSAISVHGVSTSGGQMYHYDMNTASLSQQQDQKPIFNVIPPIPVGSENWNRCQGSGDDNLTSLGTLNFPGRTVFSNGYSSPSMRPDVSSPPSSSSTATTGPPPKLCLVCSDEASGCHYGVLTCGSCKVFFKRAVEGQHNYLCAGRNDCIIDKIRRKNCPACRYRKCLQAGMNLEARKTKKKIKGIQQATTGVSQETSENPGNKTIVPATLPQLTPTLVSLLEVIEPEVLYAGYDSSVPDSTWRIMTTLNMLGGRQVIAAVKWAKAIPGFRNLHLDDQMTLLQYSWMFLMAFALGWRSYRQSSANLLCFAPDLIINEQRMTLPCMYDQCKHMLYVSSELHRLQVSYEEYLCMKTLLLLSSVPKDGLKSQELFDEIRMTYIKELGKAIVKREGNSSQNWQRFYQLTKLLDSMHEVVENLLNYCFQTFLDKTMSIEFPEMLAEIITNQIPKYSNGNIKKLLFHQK
Procedure, shortened: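 Compounds in DMSO, alongside positive controls, were added to GR-bla HeLa reporter cells and incubated 18 h at 37 C; GRE-driven beta-lactamase was detected by fluorescence after 2 h with FRET substrate at room temperature.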

[20] = target: Glucocorticoid receptor (Homo sapiens) (UniProt P04150); assay: qHTS assay to identify small molecule antagonists of the glucocorticoid receptor (GR) signaling pathway (AID 720692; active means well fitted inhibition curve with a large enough effect in the signal ratio in the repeat runs, not every such curve was filed as active; the % refers to the signal ratio)
Procedure, shortened: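 In a 1536-well cell format, compounds were added 4 h after seeding GR-bla HeLa cells, together with dexamethasone at 5 nM final; reporter activity was measured by FRET-substrate fluorescence following 18 h at 37 C.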

Measured: Potency

NS(=O)(=O)c1ccccc1Cl
not listed: [19] | [20]
inactive: all other assays above

O=C(O)c1ccccc1OP(=O)(O)O
inactive: all assays above

CC(C)(CC(=O)O)C(=O)O
not listed: [19] | [20]
inactive: all other assays above

O=c1cc(CO)occ1O
inactive: all assays above

O=C(O)CCCc1ccccc1
inactive: all assays above

CN1CC(=O)NC1=N
inactive: all assays above

C=CCS(=O)(=O)O
not listed: [20]
inactive: all other assays above

Cc1c(NC(C)C)c(=O)n(-c2ccccc2)n1C
inactive: all assays above

CCCCCSCCCCC
not listed: [19] | [20]
inactive: all other assays above

CC(C)CCCC(C)N (centres undefined)
inactive: all assays above

CC(C)CNCC(C)C
not listed: [19] | [20]
inactive: all other assays above

COC(=O)c1cc(C(=O)OC)cc(S(=O)(=O)O)c1
not listed: [20]
inactive: all other assays above

O=C1CCCCCCCCCCCN1
inactive: all assays above

Cc1cc(O)cc2c1O[C@](C)(CCC[C@H](C)CCC[C@H](C)CCCC(C)C)CC2
not listed: [20]
inactive: all other assays above
